Compounds without any hit were thinned out: in the full panel of roughly 83,000, 20% have a hit.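 Values shown are percent growth following 48 h exposure of cells in 96-well plates to a single concentration of compound; below 10 was considered active.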 Unmarked numbers belong to inactive results. The source made the active and inactive calls.
Experiments:
Experiment in all cases: NCI-60 one-dose screen, 48 h (100 = growth as untreated, 0 = no growth, -100 = all killed)
Details in all cases: 10 µM unless noted
NCI-H23 lung = system: NCI-H23 lung
NCI-H226 lung = system: NCI-H226 lung
NCI-H322M lung = system: NCI-H322M lung
HOP-62 NSCLC = system: HOP-62 NSCLC
NCI-H460 lung = system: NCI-H460 lung
HOP-92 NSCLC = system: HOP-92 NSCLC
NCI-H522 lung = system: NCI-H522 lung
A549/ATCC NSCLC = system: A549/ATCC NSCLC
786-0 renal = system: 786-0 renal
COLO 205 colon = system: COLO 205 colon
DU-145 prostate = system: DU-145 prostate
K-562 leukemia = system: K-562 leukemia
MALME-3M melanoma = system: MALME-3M melanoma
MDA-MB-231 breast = system: MDA-MB-231 breast
RXF 393 renal = system: RXF 393 renal
SF-268 CNS = system: SF-268 CNS
SF-295 CNS = system: SF-295 CNS
SF-539 CNS = system: SF-539 CNS
UACC-257 melanoma = system: UACC-257 melanoma
M14 melanoma = system: M14 melanoma

SMILES | growth (NCI-H23 lung) | growth (NCI-H226 lung) | growth (NCI-H322M lung) | growth (HOP-62 NSCLC) | growth (NCI-H460 lung) | growth (HOP-92 NSCLC) | growth (NCI-H522 lung) | growth (A549/ATCC NSCLC) | growth (786-0 renal) | growth (COLO 205 colon) | growth (DU-145 prostate) | growth (K-562 leukemia) | growth (MALME-3M melanoma) | growth (MDA-MB-231 breast) | growth (RXF 393 renal) | growth (SF-268 CNS) | growth (SF-295 CNS) | growth (SF-539 CNS) | growth (UACC-257 melanoma) | growth (M14 melanoma)
O=C1NC(=NC23CC4CC(CC(C4)C2)C3)N/C1=C\c1ccc2ncccc2c1 | -15.2% (active) | -38.5% (active) | 22.6% | -64.4% (active) | -68.8% (active) | -11.7% (active) | -37% (active) | -46.3% (active) | -51% (active) | 19.5% | 3.46% (active) | 11% | 2.17% (active) | -14% (active) | -4.92% (active) | 35.2% | -29.6% (active) | 2.08% (active) | 50.6% | 45.9%
COc1ccc(Nc2nnc(-c3c[nH]c4ccccc34)o2)cc1 | 82.7% | 74.9% | 89.8% | 77.8% | 96.3% | 84.5% | 32.2% | 89.3% | 91.9% | 113% | 95.8% | 68.1% | 79.5% | 64.7% | 104% | 71.9% | 98% | 69.7% | 95.9% | 97.7%
Nc1nc2cc(-c3ccc4ncnc(NCc5ccccc5)c4c3)ccc2o1 | 24.4% | -45.9% (active) | -19.8% (active) | -46.1% (active) | 7.02% (active) | -39.5% (active) | -12.1% (active) | 11.4% | 9.02% (active) | 52.9% | 15.9% | 25.9% | -23.8% (active) | -48.8% (active) | -75.6% (active) | 25% | -42.3% (active) | -86.5% (active) | 68.4% | 22.4%
CCc1ccccc1-c1nc(CN[C@@H]2C[C@@H]3C[C@H]([C@H]2C)C3(C)C)c(C)o1 | -78.7% (active) | -68.7% (active) | -92.5% (active) | -78.9% (active) | -54.5% (active) | -81.5% (active) | -85.9% (active) | -49.7% (active) | -82.1% (active) | -74.8% (active) | -74.9% (active) | 12.2% | -80.5% (active) | -78.3% (active) | -85.1% (active) | 6.04% (active) | -93.5% (active) | -96.5% (active) | -75.8% (active) | -83.5% (active)
COC(=O)c1c(C(=O)OC)c2c3ccccc3c3ccccc3n2c1C(=O)C(C)(C)C | 82.8% | 85.7% | 105% | 118% | 80.3% | 55.7% | 73.6% | 101% | 86.6% | 80.1% | 95.7% | 47.1% | 100% | 73.5% | 82.3% | 89.3% | 81.7% | 83.3% | 94.8% | 74.3%
Cc1ccc(C2CC(c3ccc(NC(=S)Nc4ccccc4)cc3)=NN2c2ccc(S(N)(=O)=O)cc2)cc1 (stereo not given) | 23.6% | -7.72% (active) | 45.6% | 34.6% | -11.1% (active) | 7.59% (active) | 15.8% | 15.1% | 18.6% | -3.89% (active) | 19.7% | 22.7% | -0.146% (active) | 15.2% | -16.1% (active) | 15.6% | 8.39% (active) | 10.3% | 36.6% | 19%
Cc1cnc2ccc(Oc3ccccc3-c3ccccc3)nn12 | 96.6% | 106% | 103% | 124% | 118% | 122% | 108% | 117% | 102% | 131% | 115% | 101% | 100% | 109% | 107% | 106% | 97.5% | 104% | 116% | 99.6%
N#Cc1c(-c2ccc(F)cc2)nc(SCc2ccc(F)cc2)nc1N1CCNCC1 | -61.3% (active) | 76.9% | 36.1% | -65.4% (active) | -85.1% (active) | -64.9% (active) | -70.4% (active) | -74.8% (active) | -79.1% (active) | -68.8% (active) | -3.44% (active) | 0.722% (active) | -97.8% (active) | -93.6% (active) | -64.7% (active) | 41.5% | -79.9% (active) | -98.9% (active) | -90.7% (active) | -88.4% (active)
c1n[nH]cc1-c1nc2ccc3[nH]ncc3c2c2c1CC1(CC2)COC1 | 62% | 66% | 64% | 77.7% | 73.4% | 92.1% | -24.6% (active) | 95.9% | 60.6% | 24.6% | 62.7% | 33.9% | 29% | 69.5% | -2.43% (active) | 63.6% | 104% | 26.6% | 66.4% | 31.9%
Cn1cc(-c2cc3nc(-c4c[nH]c5ccccc45)cc(N)n3n2)c2ccccc21 | -56.9% (active) | 5.22% (active) | 19.4% | -68.2% (active) | -75.5% (active) | -29.4% (active) | -65.5% (active) | -81.7% (active) | -90.6% (active) | -88.8% (active) | 11.6% | -7.67% (active) | -92.8% (active) | -93.2% (active) | 82.7% | 77.1% | -61.2% (active) | -97.4% (active) | -88.4% (active) | -60.5% (active)
C=CC(=O)N1CCN(c2ccc3nc4c(nc3c2C(F)(F)F)C(=O)c2ncccc2C4=O)CC1 | -61.5% (active) | 63.8% | 10.2% | 39.9% | -34.3% (active) | -3.31% (active) | -8.31% (active) | 2.38% (active) | 22% | -22.8% (active) | 23.6% | 3.62% (active) | -97.9% (active) | -13.6% (active) | 44.1% | 21.3% | 28.8% | -32.9% (active) | -82.7% (active) | -59.9% (active)
CCCn1c(NC(=O)c2cccc(C(N)=O)c2)nc2ccc(CN3CCCCC3)cc21 | 89.8% | 102% | 82% | 105% | 81.9% | 84.4% | 94.1% | 99.8% | 12% | 97.4% | 87.1% | 85.8% | 92.4% | 126% | 46.4% | 107% | 106% | 106% | 121% | -6.41% (active)
OC(c1ccccc1)(c1ccccc1)C1CCN(c2ccc3nnc(Cl)n3n2)CC1 | 36.8% | 11.2% | 74.1% | 63.7% | 19.8% | 19.7% | -60.4% (active) | 36.3% | 41.8% | -29.4% (active) | 54.6% | 10.7% | 26.8% | 68% | 32.8% | 63.7% | 19% | 51.8% | 72.9% | 39.2%
CNS(=O)(=O)N1CCc2c(Br)c3c(c(OC)c2C1CCc1ccccc1)OCO3 (stereo not given) | -19.5% (active) | -70.3% (active) | 4.7% (active) | -18.6% (active) | -67.7% (active) | -54.3% (active) | -12.3% (active) | 16.6% | -44.9% (active) | -51.3% (active) | 12.1% | 13.1% | -65% (active) | -62.8% (active) | -59.7% (active) | -12% (active) | -75.3% (active) | -86.5% (active) | -24.5% (active) | -9.58% (active)
O=C1/C(=C/c2cccc3c2OCO3)Cc2c(F)cc(Br)cc21 | 97.2% | 106% | 113% | 109% | 117% | 123% | 104% | 111% | 107% | 128% | 115% | 109% | 103% | 115% | 104% | 109% | 96% | 99.7% | 114% | 98.9%

Source: PubChem BioAssay (NCI)
